Screen size: about 3,400 compounds; about 840 (25%) were called active. Another 11% or so got no clear call; they are omitted. A selection follows. Potency and affinity values are given separately. A number with no mark means an inactive call.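 Rule for the calls: active = fitted half-maximal concentration of signal decrease at or below twice the sample's top tested concentration; inconclusive = flat curve between -70 and -30 percent, or poor fit; inactive = flat within 30 percent, signal rise, or potency above limit.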
Assay: T. gondii growth inhibition with IFN-gamma, dose response, cell-based, ME49Luc, HeLa, luciferase, 72 h (AID 1259418)
Conditions: T. gondii ME49Luc in IFN-y HeLa, hits give low values, -100% = high-dose IFN-γ control wells; at 19.5 µM unless noted

| Structure (SMILES) | max activity |
| --- | --- |
| Cc1nc2ccccc2n1CC(O)Cn1c2ccccc2c2ccccc21 (stereo unspecified) | 28.9% |
| CCOc1ccc(NC(=O)Nc2ccc(-c3nc(-c4ccc(C)cc4C)co3)cc2)cc1 | 21.2% [at 0.16 µM] |
| CCc1ccc2c(c1)cc(S(=O)(=O)c1ccccc1)c(=O)n2CC(=O)NC1CCCCC1 | -12.7% [at 1.35 µM] |
| N#Cc1cccc(-c2ccc([C@H]3[C@H]4CN(Cc5ccccc5F)CCCCN4[C@H]3CO)cc2)c1 | 26.6% [at 10 µM] |
| COc1ccccc1NC(=O)N1CCCCN2[C@H](CO)[C@@H](c3ccc(-c4cccc(C#N)c4)cc3)[C@H]2C1 | 24.8% [at 10 µM] |
| Cc1cccc(Cn2c(CN3CCC(C(=O)N4CCCC4)CC3)cc3ccccc32)c1 | -9.03% [at 0.35 µM] |
| Cc1ccc(C2=NC3(CCN(CC(=O)Nc4ccccc4C(F)(F)F)CC3)NC2=O)cc1 | -14.3% [at 0.35 µM] |
| CN(C)c1ccc(-c2nc3c([nH]2)c(=O)n(C)c(=O)n3C)cc1 | 17.3% [at 10 µM] |
| Cc1ccc(-c2coc(-c3ccc(NC(=O)Nc4cc(F)ccc4F)cc3)n2)c(C)c1 | -9.54% [at 5 µM] |
| COc1ccc(CN2CCC3(CC(n4cnnc4)CO3)C2)cc1 (stereo unspecified) | 33.5% |
| COc1ccc(CN2CCc3nc(SCc4nc(-c5ccccc5)oc4C)[nH]c(=O)c3C2)cc1 | -18.7% [at 2.6 µM] |
| COCCCN1CCc2nc(SCc3nc(-c4ccccc4)oc3C)[nH]c(=O)c2C1 | 21% [at 2.6 µM] |
| COc1ccccc1CN1CCc2nc(SCc3nc(-c4cccc(C)c4)oc3C)[nH]c(=O)c2C1 | 14.5% [at 0.35 µM] |
| COc1ccc(NC(=O)CN2CCC3(CC2)N=C(c2cccc(F)c2)C(=O)N3)cc1OC | 28.6% [at 10 µM] |
| CCN(CCN(C)C)c1nc(-c2ccc(OC)cc2)nc2ccccc12 | -29.5% |
| COc1ccc(-c2nc(NCCCN(Cc3ccco3)C3CCCC3)c3ccccc3n2)cc1 | -19.2% [at 5 µM] |
| CN(c1nc(-c2ccc(Cl)cc2)nc2ccccc12)C1CCCCC1 | 11.9% [at 0.68 µM] |
| COc1ccc(-c2nc(N(CCN(C)C)Cc3ccccc3)c3ccccc3n2)cc1 | -20.1% [at 5 µM] |
| COc1ccc(-c2nc(N(C)c3ccc(F)cc3)c3ccccc3n2)cc1 | 36% |
| COc1ccc(-c2nc(N(Cc3ccco3)C3CCCCC3)c3ccccc3n2)cc1 | -11.5% [at 2.6 µM] |
| CCCCN(Cc1ccco1)c1nc(-c2ccc(OC)cc2)nc2ccccc12 | 14.7% [at 0.35 µM] |
| CCCN(CCC)c1nc(-c2ccc(OC)cc2)nc2ccccc12 | -8.92% [at 0.35 µM] |
| NC(=O)C1(N2CCCCC2)CCN(c2ccc(NC(=O)c3cccc(Cl)c3)cc2C(=O)O)CC1 | 1% |
| Cc1ccc(-c2coc(-c3ccc(NC(=O)Nc4ccc(C)c(F)c4)cc3)n2)cc1 | 19.5% [at 10 µM] |
| Cc1cc(C(F)(F)F)nn1CC(=O)N1CCCC1c1cc(C(C)C)no1 (stereo unspecified) | 16% [at 2.6 µM] |
| COc1cccc(CC(=O)N2CCC[C@@H]2C(=O)NCCc2csc(-c3ccccc3)n2)c1 | 18.6% [at 0.16 µM] |

| Structure (SMILES) | max activity |
| --- | --- |
| Cc1ccc2c(c1C)-n1cccc1C1(CCN(C(=O)c3ccc(Br)o3)CC1)N2 | 9.35% [at 0.35 µM] |
| COc1ccc(-c2nc(NCc3ccc(C)o3)c3ccccc3n2)cc1 | -32.7% [at 1.35 µM] |
| CCCCN(C)c1nc(-c2ccc(OC)cc2)nc2ccccc12 | 16.9% [at 0.35 µM] |
| CN(Cc1ccco1)c1nc(-c2ccc(Cl)cc2)nc2ccccc12 | -31.8% [at 0.16 µM] |
| COc1ccc(-c2nc(N(C)Cc3ccccc3)c3ccccc3n2)cc1 | 21.9% |
| COc1ccc(-c2nc(N(CC(C)C)CC(C)C)c3ccccc3n2)cc1 | -12.7% [at 0.35 µM] |
| Cc1ccc(-c2coc(-c3ccc(NC(=O)Nc4cc(C)cc(C)c4)cc3)n2)cc1 | -13.8% [at 0.68 µM] |
| CCc1nc(OCC(=O)Nc2cc(C)cc(C)c2)c2ccccc2n1 | 9.9% [at 10 µM] |
| COc1ccccc1N(Cc1nc(-c2ccccc2)oc1C)S(=O)(=O)c1ccc(C)cc1 | 13.3% [at 0.16 µM] |
| COc1ccc(S(=O)(=O)N(Cc2nc(-c3ccccc3)oc2C)c2ccccc2OC)cc1 | -10.3% [at 5 µM] |
| c1cnc(N2CCC(Oc3cnccn3)CC2)nc1 | 28.4% [at 10 µM] |
| CCc1ccccc1NC(=O)Nc1ccc(-c2nc(-c3ccc(C)cc3)co2)cc1 | -15.7% [at 0.68 µM] |
| CCOc1ccc(CC(=O)N2CCC3(CC2)Nc2cc(OC)ccc2-n2cccc23)cc1OCC | -11.1% [at 10 µM] |
| COc1ccc(CNc2nc(SCc3cc(=O)n4cc(Cl)ccc4n3)nc3ccccc23)cc1 | 14.6% [at 5 µM] |
| COCC#Cc1ccc([C@@H]2[C@@H](CO)N3C(=O)CN(C(=O)c4ccncc4)C[C@H]23)cc1 | 28.6% |
| COCC#Cc1ccc([C@@H]2[C@@H](CO)N3C(=O)CN(C(=O)c4ccncc4)C[C@@H]23)cc1 | 31.2% |
| COCC#Cc1ccc([C@@H]2[C@H]3CN(C(=O)C4CCCCC4)CC(=O)N3[C@H]2CO)cc1 | 27.9% |
| COCC#Cc1ccc([C@H]2[C@@H](CO)N3C(=O)CN(C(=O)C4CCCCC4)C[C@@H]23)cc1 | 51.9% |
| COc1ccc(NC(=O)Nc2ccc(-c3nc(-c4ccc(C)cc4)co3)cc2)cc1Cl | 83.9% |
| COc1cccc(NC(=O)CCC2Nc3c4ccccc4nc(=S)n3C2=O)c1 (stereo unspecified) | 16.8% [at 0.68 µM] |
| Cc1ccc(Cl)cc1N(CC(=O)Nc1c(F)cccc1F)S(C)(=O)=O | 6.87% |
| Cc1sc(-c2nc(C(C)C)cs2)cc1S(=O)(=O)N1CCC(C)CC1 | 11.7% |
| Cc1ccccc1-c1nc(CN2CCN(C(=O)Nc3cccc(Cl)c3)CC2)c(C)o1 | 10.5% [at 5 µM] |
| Cc1ccc(-c2nc3c(s2)CN(C(=O)Nc2cccc(C)c2C)CC3)cc1 | 22.5% [at 5 µM] |
| CC(=O)NCCNC(=O)CC1Nc2c3ccccc3nc(=S)n2C1=O (stereo unspecified) | 32% |
| COc1ccccc1CNc1nc(-c2ccc(Cl)cc2)nc2ccccc12 | 9.39% [at 0.35 µM] |

| Structure (SMILES) | max activity |
| --- | --- |
| Cc1oc(-c2ccccc2)nc1Cn1nnc(-c2nc(-c3cccc(Br)c3)no2)c1C | 5.37% [at 0.16 µM] |
| Cc1nc(CCNC(=O)C2CCN(S(=O)(=O)c3cccc(Cl)c3C)CC2)cs1 | -10.4% [at 5 µM] |
| CCCCc1ccc(Nc2ncnc3c2cnn3-c2ccc(OC)cc2)cc1 | 8.01% [at 5 µM] |
| Cc1cccc(C)c1NC(=O)CN1CCC2(CC1)N=C(c1cccc(F)c1)C(=O)N2 | 21.4% [at 0.35 µM] |
| COc1cc(NC(=O)COc2nc(C)nc3ccccc23)cc(OC)c1OC | 39.1% [at 0.35 µM] |
| O=S(=O)(c1ccccc1F)N1CCC(c2nc3ccc(-c4ccncc4)cn3n2)CC1 | -8.38% [at 0.16 µM] |
| CC(C)NC(=O)N1CC(=O)N2[C@H](CO)[C@H](c3ccc(/C=C/c4ccccc4)cc3)[C@@H]2C1 | 15.1% |
| O=C(C1CCOCC1)N1CC(=O)N2[C@@H](CO)[C@H](c3ccc(/C=C/c4ccccc4)cc3)[C@@H]2C1 | 16.6% |
| CC(C)c1ccc(-c2nc3c([nH]2)c(=O)n(C)c(=O)n3C)cc1 | 36.8% |
| COc1ccc(-c2nc(N3CCN(c4ccccc4OC)CC3)c3ccccc3n2)cc1 | -19.4% [at 0.35 µM] |
| COc1ccc(-c2nc(N3CCN(c4ccccc4F)CC3)c3ccccc3n2)cc1 | -17% [at 0.35 µM] |
| COc1ccc(CCNc2ncnc3c2cnn3-c2ccc(C)cc2C)cc1OC | -45% [at 0.16 µM] |
| CCc1nc(OCC(=O)Nc2ccc(F)cc2)c2ccccc2n1 | 24.6% [at 0.35 µM] |
| COc1ccc(-c2nc(Cn3c(=O)c4c(C)cc(C)nc4n(-c4ccccc4)c3=O)c(C)o2)cc1OC | -11.3% [at 1.35 µM] |
| COc1ccc(NC(=O)CN2CCC3(CC2)N=C(c2ccc(Cl)cc2)C(=O)N3)cc1 | -12.9% [at 0.68 µM] |
| Cc1ccc(NC(=O)CN2CCC3(CC2)N=C(c2cccc(F)c2)C(=O)N3)cc1F | -40.4% |
| CCc1ccccc1NC(=O)N1CCc2nc(-c3ccc(OC)c(OC)c3)sc2C1 | 6.34% |
| CCC(=O)N1CCC2(CC1)Nc1ccc(C)c(C)c1-n1cccc12 | -7.02% [at 5 µM] |
| Cc1nc(OCC(=O)Nc2cc(F)ccc2C)c2ccccc2n1 | 23.1% [at 10 µM] |
| Cc1ccc(-c2coc(-c3ccc(NC(=O)c4ccc(F)cc4)cc3)n2)cc1 | 95.6% |
| Cc1ccc(-c2ccc([C@H]3[C@@H](CO)N4C(=O)CN(C(=O)NC(C)C)C[C@@H]34)cc2)cc1 | 46.5% |
| Cc1ccc(-c2ccc([C@@H]3[C@H](CO)N4C(=O)CN(C(=O)NC(C)C)C[C@@H]34)cc2)cc1 | 16.7% [at 5 µM] |
| COc1ccccc1NC(=O)N1CC(=O)N2[C@H](C1)[C@@H](c1ccc(C#CC(C)C)cc1)[C@@H]2CO | -17.8% |
| COc1ccccc1NC(=O)N1CC(=O)N2[C@H](CO)[C@H](c3ccc(C#CC(C)C)cc3)[C@H]2C1 | 25.9% [at 5 µM] |
